Reference: PubChem BioAssay AID1851 (National Center for Advancing Translational Sciences (NCATS), 2009)
In all, about 16,000 compounds went through this assay and about 5,700 (36%) were called active. About 24% were inconclusive and are not listed. The call rests on the fitted dose curve; in most records, active means well fitted curve in the direction sought with a large enough effect; inconclusive means small, poorly fitted or top-dose-only effect, or effect the other way; inactive means no such curve, though single readings can be large or run the other way. The list shows a part of the results.

Target: Cytochrome P450 1A2 (Homo sapiens) (UniProt P05177)
Sequence (P05177 whole entry, looked up): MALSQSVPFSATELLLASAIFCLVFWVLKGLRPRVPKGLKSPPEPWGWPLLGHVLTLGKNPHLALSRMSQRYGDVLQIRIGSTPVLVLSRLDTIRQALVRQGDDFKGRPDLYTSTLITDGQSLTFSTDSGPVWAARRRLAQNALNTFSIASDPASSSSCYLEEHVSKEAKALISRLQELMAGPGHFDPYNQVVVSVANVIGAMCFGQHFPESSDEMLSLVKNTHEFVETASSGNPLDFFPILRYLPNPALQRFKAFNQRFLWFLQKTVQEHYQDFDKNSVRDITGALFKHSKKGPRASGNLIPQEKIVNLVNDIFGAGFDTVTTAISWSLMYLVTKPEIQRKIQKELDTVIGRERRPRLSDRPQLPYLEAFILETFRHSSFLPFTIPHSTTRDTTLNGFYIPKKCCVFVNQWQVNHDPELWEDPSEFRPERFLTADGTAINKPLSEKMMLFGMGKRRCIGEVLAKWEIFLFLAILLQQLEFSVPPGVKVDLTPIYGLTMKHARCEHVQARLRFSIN
Experiment: Cytochrome panel assay with activity outcomes
Settings: recombinant CYP, pro-luciferin dealkylation, luminescence, p450-cyp1a2; series mostly up to 57.1 µM; activity, negative = inhibition: at the top concentration
On the % scale 0 is the no-effect control and ±100 the full control effect.

| SMILES | AC50 | activity, negative = inhibition |
| --- | --- | --- |
| CCOC(=O)N1CCN(C(=O)CNCc2cccs2)CC1 | – | 0.601% (inactive) |
| C=CCNc1nc(-c2ccc(Cl)cc2)cs1 | 2.24 µM (active) | – |
| Cc1nc2c(C(=O)N3CCOCC3)cnn2c(C)c1Cc1ccc(Cl)cc1 | 15.8 µM (active) | – |
| Cc1ccc(CNCC(O)(c2ccc(F)cc2)c2ccc(F)cc2)cc1 | – | -25.5% (inactive) |
| CCCC[C@@H]1C[C@H]1C(NC(=O)Cc1ccccc1)c1ccc(-c2ccccc2)cc1 (some centres not stated) | – | -13% (inactive) |
| N#Cc1cccc(-c2nccc(NCc3cccs3)n2)c1 | 0.251 µM (active) | – |
| O=c1c2ccccc2c(-c2ccc(Br)cc2)nn1Cc1ccccc1 | 2.82 µM (active) | – |
| CCOC(=O)N1CCN(C(=O)c2ccc(Cl)c(S(=O)(=O)N3CCOCC3)c2)CC1 | 6.31 µM (active) | – |
| CC(C)NC[C@H](O)c1ccc2ccccc2c1 | 12.6 µM (active) | – |
| O=[N+]([O-])c1c(NCCO)cc(Sc2nc3ccccc3s2)c2nonc12 | 1 µM (active) | – |
| CCNC(=S)N1CC(C)OC(C)C1 (configuration not stated) | – | -21.6% (inactive) |
| CCOC(=O)c1oc2ccccc2c1NC(=O)c1ccc(S(=O)(=O)N(C)C)cc1 | 12.6 µM (active) | – |
| Cc1ccc(C2C3=C(CCCC3=O)Nc3nc(SCC(=O)NCc4ccco4)[nH]c(=O)c32)cc1 (configuration not stated) | – | -17.4% (inactive) |
| c1csc(CNCCCN2CCOCC2)c1 | – | -8.37% (inactive) |
| O=C(O)/C=C\c1c2ccc(=O)c(O)c-2oc2c(O)c(O)ccc12 | – | -19.8% [at 2.29 µM] (inactive) |
| COc1cccc(Cn2c(=O)cnc3cncnc32)c1 | 15.8 µM (active) | – |
| COc1ncc2nc(-c3cccs3)c(=O)n(-c3ccccc3)c2n1 | 2 µM (active) | – |
| O=[N+]([O-])c1cc(C(F)(F)F)ccc1NCCCCNS(=O)(=O)c1ccc2ccccc2c1 | – | -31.8% (inactive) |
| O=C(N/N=C1/C[C@@H](O)[C@@H](O)[C@@H]2[C@@H]3C(=O)N(Cc4ccccc4)C(=O)[C@H]3CC[C@H]12)OCc1ccccc1 | – | -7.17% [at 11.4 µM] (inactive) |
| Cc1ccc(C(=O)C(OC(=O)CNS(=O)(=O)c2ccccc2)c2ccccc2)cc1 (configuration not stated) | – | -20.7% (inactive) |
| CN(Cc1ccco1)c1ncnc2ccc(-c3cccc(NS(C)(=O)=O)c3)cc12 | 0.398 µM (active) | – |
| CN(C)CC(CN(C)C)c1ccccn1 | – | -16.5% [at 11.4 µM] (inactive) |
| O=C(Nc1ccccc1Cl)c1ccccc1Cl | 1.78 µM (active) | – |
| Cc1cc2ccccc2n1CCNC(=O)C1CCCC1 | 1 µM (active) | – |
| Cn1cccc1C(=O)N1CCC2(CCN(C(=O)Nc3cccc(F)c3)CC2)CC1 | – | -10.7% (inactive) |
| Cc1ccc2occ(/C=C/C(=O)O)c(=O)c2c1 | – | -2.47% (inactive) |
| Cc1ccc(-c2cc(C(=O)NCc3ccco3)c3ccccc3n2)s1 | 6.31 µM (active) | – |
